Here are results for 21 compounds from PubChem BioAssay (NCATS).

Several values for one entry are separate records, joined by “and”; a condition that tells them apart may be missing. Equal values may be shown once. Results filed as inconclusive are left out. Some compounds were tested as several samples or in several runs, with calls that do not always agree. Activity calls are given as the source filed them. Calls follow the shape of the dose curve; as a rule, active = well fitted curve in the direction sought with a large enough effect; inconclusive = small, poorly fitted or top-dose-only effect, or another doubt; inactive = no such curve, though single readings can be large; an effect the other way counts as inactive or inconclusive.

A short description of assay [1]: Viability qHTS for spleen associated tyrosine kinase inhibitor (SYKi) naive MV4-11 cells (AID 1963823). Also: nearly all actives have a fitted effect of over 40% in size. A digest of the protocol: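 In this viability screen, compounds acted on SYK inhibitor naive MV4-11 cells for three days (72 hr, 37 C). Remaining viable cells were measured by CellTiter-Glo luminescence following a 10 min room-temperature development.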
Background: qHTS replaces the single test concentration by a dilution series.

Assay [2] can be described thus: Viability qHTS for spleen associated tyrosine kinase inhibitor (SYKi) drug resistant MV4-11 cells (AID 1963824). Also: nearly all actives have a fitted effect of over 35% in size. A digest of the protocol: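 SYK-inhibitor-resistant MV4-11 AML cells were seeded at 500 per well onto compound and cultured 72 hours (37 °C, 5% CO2). CellTiter-Glo was then added, and after 10 min at room temperature, luminescence gave viability.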
Assay [3] is described as follows: Cellular viability qHTS for adrenocortical cancer (ACC) cell line SW-13 (AID 1963989). Also: nearly all actives have a fitted effect of over 65% in size.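 As to activity (max response): cells grown in serum-free medium with ITS supplement; % is scaled to controls: 0 for no effect and ±100 for the full control effect.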 To be noted: SW-13 ACC cells viability, CellTiter-Glo, 48 h; activity (max response): stronger effect = lower value. In a few lines: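 Viability was read as CellTiter-Glo luminescence after 48 h compound treatment (up to 46 uM final) of SW-13 cells grown serum-free; titration curves were fit with a four-parameter logistic model to give IC50 and efficacy.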

Assay [4] can be described thus: Quantitative highthroughput screen to assess conditional lethalithy of SEM cells grown in RPMI1640 with unreated serum (RPMI+s) (AID 1963883). Also: nearly all actives have a fitted effect of over 35% in size.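 As to Viability: 100% = DMSO wells and 0% = empty wells without cells.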 In a few lines:
(§1)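 Each medium arm—HPLM with 10% dialyzed FBS, or RPMI1640 with 5 mM glucose and 10% untreated or dialyzed FBS—was screened against an 11-point, 3-fold compound titration for 48 h at 37 °C, with CellTiter-Glo luminescence as endpoint.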

The nature of assay [5]: Quantitative highthroughput screen to assess conditional lethalithy of SEM cells grown in RPMI1640 with dialyzed fetal bovine serum (RPMI+ds) (AID 1963884). Also: nearly all actives have a fitted effect of over 35% in size. In a few lines:
as §1

Assay [6] in a line: Quantitative highthroughput screen to assess conditional lethalithy of SEM cells grown in Human Plasma-Like Medium with dialyzed fetal bovine serum (HPLM+ds) (AID 1963882). Also: nearly all actives have a fitted effect of over 35% in size. As to Viability: series mostly up to about 46 µM. A digest of the protocol: as §1
Assay [7] can be described thus: Cellular viability qHTS for adrenocortical cancer (ACC) cell line NCI-H295R (AID 1963990). Also: nearly all actives have a fitted effect of over 60% in size. A digest of the protocol:
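CellTiter-Glo ATP luminescence, read 48 h after compound addition, measured viability of NCI-H295R adrenocortical cells grown serum-free with ITS. Final concentrations spanned up to 46 uM. Data normalized to DMSO and doxorubicin, fitted for IC50 and maximal response.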
Potency is read from the fitted curve at half-maximal effect.

Regarding `CC(=O)OC[C@H]1O[C@@](COC(C)=O)(O[C@H]2O[C@H](COC(C)=O)[C@@H](OC(C)=O)[C@H](OC(C)=O)[C@H]2OC(C)=O)[C@@H](OC(C)=O)[C@@H]1OC(C)=O`, the Potency entry in assay [1] and in assay [2] was “inactive” throughout. Further, the activity (max response) in assay [3] is 1.89% (inactive).

Turning to `CC(C)OC(=O)c1cc(C(=O)OC(C)C)cc([N+](=O)[O-])c1`, the Potency in assay [1] is 27.9 µM (active). For the same compound, the Potency result in assay [2] is “inactive”. The activity (max response) in assay [3] is 4.98% (inactive).

For `CN[C@@H]1C[C@H]2O[C@@](C)([C@@H]1OC)n1c3ccccc3c3c4c(c5c6ccccc6n2c5c31)C(=O)N[C@H]4O`, the values for the Potency in assay [1], in assay [2] and in assay [3] were 0.0119 µM (active), 0.0237 µM (active) and 0.376 µM (active), respectively.

Take `CN(C[C@@H]1COCCO1)S(=O)(=O)Nc1ccc2ccc3ncc(-c4cnn(C)c4)cc3c(=O)c2c1`: the Potency in assay [1] was 0.296 µM (active); in assay [2] it was 0.461 µM (active); in assay [4] it was 0.418 µM (active); in assay [5] it was 0.662 µM (active).

As for `O=C(O)c1cn(C2CC2)c2cc(N3CCNCC3)c(F)cc2c1=O`, the Potency result in assay [1], in assay [2] and in assay [7] was “inactive” in each case. Moreover, the Potency in assay [6] is 16.6 µM (active); in assay [5] it was 3.72 µM (active). In assay [3], the activity (max response) is -3.87% (inactive) and 6.05% (inactive).

For the compound `CCC(=O)NS(=O)(=O)c1ccc(-c2c(-c3ccccc3)noc2C)cc1`, in assay [1], the Potency entry is “inactive”. The Potency in assay [2] is 8.2 µM (active). The activity (max response) in assay [3] is -1.9% (inactive).

For `Cc1cnc(C(=O)NCCc2ccc(S(=O)(=O)NC(=O)NC3CCCCC3)cc2)cn1`, the Potency result in assay [1], in assay [2], in assay [6], in assay [4] and in assay [7] was “inactive” in each case. For the same compound, the activity (max response) in assay [3] is -1.95% (inactive) and -7.3% (inactive).

On to `CC1(N)CCN(c2cccnc2NC(=O)c2nc(-c3ncccc3C(F)(F)F)cnc2N)CC1`, for which the Potency in assay [1] was 5.9 µM (active); in assay [2], 11.8 µM (active); in assay [3], 17.8 µM (active).

For the compound `C[C@H](NC(=O)c1c(N)nn2cccnc12)c1cc2cccc(C#Cc3cnn(C)c3)c2c(=O)n1-c1ccccc1`, the Potency in assay [1] and in assay [2] was 7.23 µM (active) throughout. Besides, in assay [3], the activity (max response) is -17.5% (inactive).

`CC(C)C[C@H](CO)Nc1nc(S[C@@H](C)c2ccccc2)nc2nc(N)sc12`: the Potency was 14.6 µM (active) in assay [1], 6.61 µM (active) in assay [2] and 31.6 µM (active) in assay [3].

With `CC[C@H](CC#N)OC(=O)N[C@@H](C)c1cccc(NC(=O)Nc2ccc(-c3cnco3)c(OC)c2)c1`, the Potency is 326 nM (active) and 263 nM (active) in assay [1]; 231 nM (active) and 263 nM (active) in assay [2]; 2.09 µM (active) in assay [4]; 28.2 µM (active) in assay [3].

`Nc1cccc(-c2cc3c(Oc4cccc(O)c4)ncnc3[nH]2)c1`: the Potency was 1.66 µM (active) in assay [1]; 2.91 µM (active) and 3.32 µM (active) in assay [2]; 16.6 µM (active) in assay [6]; 3.16 µM (active) in assay [3].

Regarding `NC(=NCc1ccccc1)NC(=O)c1nc(Cl)c(N)nc1N`, the Potency in assay [1] was 3.32 µM (active); in assay [2], 5.25 µM (active); in assay [5] it was 14.8 µM (active).

On to `CC(C(O)c1ccccc1)N(C)CCOC(c1ccccc1)c1ccccc1` (stereo not given), for which the values for the Potency in assay [1], in assay [2] and in assay [3] were 9.2 µM (active), 8.2 µM (active) and 20.6 µM (active), respectively.

Consider `Cc1c(NC(=O)c2cc(C(N)=O)nc3cc(F)ccc23)c(C(F)(F)F)nn1Cc1ccc(C#N)cc1`, for which the Potency entry in assay [1] was “inactive and 14.8 µM (active)”. Moreover, the Potency result in assay [2] was “inactive”. Moreover, the activity (max response) in assay [3] is -7.79% (inactive).

Consider `CCn1nc(C2CCN(C(=O)CCO)CC2)nc1-c1cnc(N)c(-c2nnc(C(C)(C)C)o2)n1`, for which the Potency in assay [1] and in assay [2] was 5.25 µM (active) each time. Further, the activity (max response) in assay [3] is -18.1% (inactive).

For the compound `C[C@]12C=CC(=O)C=C1CC[C@H]1[C@@H]3C[C@@H](O)[C@](O)(C(=O)CO)[C@@]3(C)C[C@H](O)[C@@]12F`, the Potency result in assay [1] and in assay [2] was “inactive” in each case. In addition, the activity (max response) in assay [3] is 4.79% (inactive).

In the case of `CN1CCC(c2c(O)cc(O)c3c(=O)cc(-c4ccccc4Cl)oc23)C1CO` (stereo not given), the Potency was 0.742 µM (active) in assay [1], 0.59 µM (active) in assay [2] and 3.16 µM (active) in assay [3].

As for `c1ccc(-c2oc3ncnc(NC[C@@H]4CCCO4)c3c2-c2ccccc2)cc1`, the Potency in assay [1] is 9.2 µM (active); in assay [2] it was 13 µM (active). In assay [6], the Potency result was “inactive”. In assay [3], the activity (max response) was -50.5% (inactive).

For `CC(=O)OCC(=O)[C@@]12OC(C)(C)O[C@@H]1C[C@H]1[C@@H]3C[C@H](F)C4=CC(=O)C=C[C@]4(C)[C@@]3(F)[C@@H](O)C[C@@]12C`, the Potency result in assay [1] was “inactive and 93.4 nM (active)”. Moreover, the Potency entry in assay [2] was “inactive”. The activity (max response) in assay [3] is 10.5% (inactive) and 8.23% (inactive).

With `CCOc1ccn(-c2ccc(F)cc2)c(=O)c1C(=O)Nc1ccc(Oc2ccnc(N)c2Cl)c(F)c1`, the Potency was 366 nM (active) and 525 nM (active) in assay [1]; 580 nM (active) and 1.05 µM (active) in assay [2]; 1.48 µM (active) in assay [6]; 3.32 µM (active) in assay [4]; 14.1 µM (active) in assay [7].
